Data on 29 molecules can be found in PubChem BioAssay (Tox21).

A number with no mark means an inactive call. Records with an inconclusive call do not appear. The source made the active and inactive calls. Unless noted, calls follow the shape of the dose curve; as a rule, active = well fitted curve in the direction sought with a large enough effect in the repeat runs; inconclusive = weak or mixed curves; inactive = no such curve, though single readings can be large; an effect the other way counts as inactive or inconclusive.

Experiment [1] is described as follows: qHTS assay to identify small molecule agonists of the hypoxia (HIF-1) signaling pathway - cell viability counter screen (AID 1224844; calls by dose curve; also: nearly all actives have a fitted effect of over 50% in size). A digest of the protocol: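 Cells (HRE-bla ME-180, 2,000 per well) sat 5 hrs at 37C, got compound for 17 hrs, were read for CCF4-AM FRET, and were finally lysed with CellTiter-Glo for a 30 min room-temperature luminescence read.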
In general terms: In qHTS, concentration-response curves come from the screen itself.

Experiment [2] is described as follows: qHTS assay to identify small molecule agonists of H2AX (AID 1224845; active = well fitted activation curve with a large enough effect in the signal ratio in the repeat runs, not every such curve was filed as active; the % refers to the signal ratio). A digest of the protocol: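 Phospho-H2AX Ser139 measured by HTRF (ex 320 nm; em 665 and 620 nm) after 24 hr antibody incubation. Compounds, 15 concentrations, 0.76% DMSO, were applied to CHO-K1 cells for 3hr at 37C before lysis.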
Experiment [3] in a line: qHTS assay to identify small molecule agonists of the hypoxia (HIF-1) signaling pathway (AID 1224846; active = well fitted activation curve with a large enough effect in the signal ratio in the repeat runs, not every such curve was filed as active; the % refers to the signal ratio). Put shortly: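 A low-serum medium (0.5% dialyzed FBS) holding 2,000 HRE-bla ME-180 cells per well is preincubated for 5 hrs, dosed with compounds by pintool, and kept a further 17 hrs at 37C, 5% CO2 before CCF4-AM FRET detection of beta-lactamase.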
Experiment [4] in a line: qHTS assay to identify small molecule agonists of H2AX - cell viability counter screen (AID 1224847; calls by dose curve;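 also: wild-type CHO-K1 cells; top concentration of the series differs between compounds; nearly all actives have a fitted effect of over 30% in size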). Put shortly:
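CHO-K1 cells plated overnight at 37C, then exposed 3 h at 37C to compounds at 15 concentrations (0.76% DMSO final). Viability by CellTiter-Glo luminescence after 30 min at room temperature.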

A short description of experiment [5]: qHTS RealTime-Glo MT Cell Viability Assay in HepG2 cells - 24 hour (AID 1224867). Also: nearly all actives have a fitted effect of over 50% in size. A digest of the protocol:
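qHTS, HepG2, 600 cells/well, RealTime-Glo (NanoLuc + prosubstrate) added with cells; 5 h preincubation; DMSO compound addition; 37 C; luminescence at 0/8/16/24/32/40 h.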

A short description of experiment [6]: qHTS RealTime-Glo MT Cell Viability Assay in HEK293 cells - 32 hour (AID 1224868). Also: nearly all actives have a fitted effect of over 50% in size. Also: potency is read from the fitted curve at half-maximal effect. As to activity change, negative = cytotoxic: top concentration of the series differs between compounds. A digest of the protocol: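 Assay medium contained NanoLuc luciferase plus cell-permeant prosubstrate, added with HEK293 cells at 600 cells/well. After 5 h at 37 C/5% CO2 compounds were added; plates stayed at 37 C for 40 h with serial luminescence reads.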
The nature of experiment [7]: A CellTox Green Cytotoxicity Assay to monitor cytotoxicity in HEK293 cells - 0 hour (AID 1224869). Also: nearly all actives have a fitted effect of over 50% in size. A digest of the protocol: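 Fluorescence intensity, read at 0, 8, 16, 24, 32 and 40 h of compound treatment, reflected dye binding to DNA of dead HEK293 cells; compounds (23 nL, DMSO) were added 5 h after plating cells with reagent.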
Experiment [8] can be described thus: qHTS assay to identify small molecule antagonists of the estrogen related receptor (ERR) signaling pathway from Tox21 library (AID 1224848). Also: nearly all actives have a fitted effect of over 50% in size. Put shortly: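 Reading was by luminescence 30 min after ONE-Glo addition. Before that, ERR cells at 2,000 per well had rested 6 h at 37 C/5% CO2 and then received pin-tooled compounds in DMSO for 18 h at 37 C.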
The nature of experiment [9]: qHTS assay to identify small molecule agonists of the estrogen related receptor (ERR) signaling pathway from Tox21 library (AID 1224849; calls by dose curve; also: nearly all actives have a fitted effect of over 15% in size). To be noted: ERR reporter cell line, ONE-Glo luciferase, 18 h; at 92.4 µM (top of the series) unless noted. A digest of the protocol:
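Screening used an NTP-provided ERR luciferase cell line. Compounds in DMSO were added 6 h after seeding and left 18 h at 37 C before a 30 min ONE-Glo step and luminescence reading.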
% is scaled to controls: 0 for no effect and ±100 for the full control effect.

As to `CC(=O)C(=O)CC(C)C`, the Potency result in experiment [1], in experiment [2], in experiment [4], in experiment [5], in experiment [6] and in [7] was “inactive” throughout. Further, the call in experiment [3] was inactive.
On to `CC(=O)OCCC1CCCCC1`, for which the Potency result in [1], in [2], in experiment [4], in experiment [5], in experiment [6] and in [7] was “inactive” in each case. The molecule was called inactive in [3].
Consider `CC1C(C)(C)C2=C(C(=O)CCC2)C1(C)C` (stereo not given), for which the Potency result in experiment [1], in [2], in experiment [4], in [8] and in experiment [7] was “inactive” in each case. Also, the molecule was called inactive in [3]. The activity change, positive = activation in [9] is -0.756%.
For the molecule `CCCCCCCCCCCC(=O)OCC(O)CO` (stereo not given), the Potency result in [1], in [2], in experiment [8], in experiment [5], in [6] and in experiment [7] was “inactive” in each case. Moreover, the call in experiment [3] was inactive. The activity change, positive = activation in experiment [9] is 2.33%.
With `Cc1ccc2c(c1)CCCN2`, the Potency entry in [1], in [2], in experiment [4], in experiment [5], in [6] and in experiment [7] was “inactive” throughout. In addition, the outcome in [3] was inactive.
Take `Cc1ccc(S(=O)(=O)NC(=O)NC2CCCCC2)cc1`: the Potency result in experiment [1], in experiment [2], in [4], in experiment [5] and in [7] was “inactive” in each case. For the same molecule, in [3], the result was inactive.
On to `CCOC(=O)C(C)O` (stereo not given), for which the Potency entry in experiment [1], in experiment [2], in [4], in [5] and in experiment [6] was “inactive” each time. Also, the molecule was called inactive in experiment [3].
As for `CSSc1ccoc1C`, the Potency entry in experiment [1], in experiment [2], in [4], in experiment [5], in [6] and in experiment [7] was “inactive” each time. Besides, in experiment [3], the result was inactive.
For `CC(C)N=C=NC(C)C`, the Potency entry in [1], in experiment [2], in experiment [4], in experiment [8], in experiment [5] and in experiment [6] was “inactive” throughout. In addition, the Potency result in [7] is “inactive”. Besides, the call in experiment [3] was inactive. Further, in experiment [9], the activity change, positive = activation is 2.53%.
As for `C=C(C)C(=O)OCCC(F)(F)C(F)(F)C(F)(F)C(F)(F)C(F)(F)C(F)(F)F`, the Potency result in experiment [1], in experiment [2], in [4], in experiment [5] and in experiment [7] was “inactive” throughout. The molecule was classed as inactive in experiment [3].
On to `CC1CCCO1` (stereo not given), for which the Potency result in experiment [1], in experiment [2], in experiment [4], in experiment [5], in [6] and in experiment [7] was “inactive” throughout. In addition, the outcome in experiment [3] was inactive.
As to `C=CC(=O)NC(C)C`, the Potency result in [1], in experiment [2], in [4], in experiment [8] and in experiment [6] was “inactive” throughout. In experiment [3], the call was inactive. Also, the activity change, positive = activation in [9] is 4.77%.
As for `COc1ccc(-c2cc(C(F)F)nn2-c2ccc(S(N)(=O)=O)cc2)cc1F`, the Potency entry in [1], in [2], in [4], in [5] and in experiment [7] was “inactive” throughout. Besides, the call in experiment [3] was inactive. For the same molecule, the activity change, positive = activation in experiment [9] was -17.4% [at 42.5 µM].
Consider `Nc1ccc(F)cc1`, for which the Potency result in [1], in experiment [2], in experiment [8], in experiment [5], in experiment [6] and in experiment [7] was “inactive” in each case. The call in [3] was inactive. The activity change, positive = activation in [9] is 0.224%.
On to `CCCCCCCCCCCCCCN(C)C`, for which the activity change, negative = cytotoxicity is -7.12% [at 15.8 µM] in [1], 0.248% [at 31.6 µM] in experiment [4] and 1.14% [at 15.8 µM] in [5]. The activation (H2AX phosphorylation) in experiment [2] was 0.821% [at 31.6 µM]. In experiment [3], the activation was -0.0233% [at 15.8 µM]. Further, in [6], the activity change, negative = cytotoxic was -30.2% [at 15.8 µM]. In addition, in experiment [7], the cytotoxicity is -21.7% [at 15.8 µM].
`COC(CC(C)CCCC(C)(C)O)OC` (stereo not given): the Potency entry in experiment [1], in [2], in experiment [4], in experiment [5], in experiment [6] and in experiment [7] was “inactive” throughout. Further, in experiment [3], the call was inactive.
As to `O=C(O)CCC(=O)c1ccc(-c2ccccc2)cc1`, the Potency result in experiment [1], in experiment [2], in [4], in [5], in experiment [6] and in experiment [7] was “inactive” throughout. In addition, the outcome in experiment [3] was inactive.
Regarding `CCCCCCCCCCCCCCCC(=O)OCC`, the Potency result in experiment [1], in [2], in experiment [4], in experiment [5] and in [7] was “inactive” each time. For the same molecule, in experiment [3], the molecule was classed as inactive.
Regarding `COc1ccc(C)cc1`, the Potency entry in experiment [1], in experiment [2], in [4], in experiment [5] and in experiment [6] was “inactive” each time. In [3], the call was inactive.
Turning to `CC(CO)(CO)C(=O)O`, the Potency entry in experiment [1], in experiment [2], in experiment [4], in experiment [8] and in [7] was “inactive” each time. The outcome in experiment [3] was inactive. Also, the activity change, positive = activation in [9] is -0.0649%.
Consider `CCC(CO)(CO)CO`, for which the Potency entry in experiment [1], in experiment [2], in experiment [4] and in [6] was “inactive” each time. In addition, the molecule was called inactive in experiment [3].
`Cc1ccc(Cl)cc1N`: the Potency result in experiment [1], in experiment [2], in [4], in [5], in experiment [6] and in experiment [7] was “inactive” in each case. The outcome in [3] was inactive.
For `Cc1cc(CCC(=O)OCCOCCOCCOC(=O)CCc2cc(C)c(O)c(C(C)(C)C)c2)cc(C(C)(C)C)c1O`, the Potency result in experiment [1], in [2], in experiment [4], in [5] and in experiment [7] was “inactive” in each case. The result in [3] was inactive.
As for `CCOCCC(=O)OCC`, the Potency result in experiment [1], in experiment [2], in [4] and in [7] was “inactive” throughout. In addition, in experiment [3], the call was inactive.
Regarding `CC[C@H]1OC(=O)[C@H](C)[C@@H](O[C@H]2C[C@@](C)(OC)[C@@H](O)[C@H](C)O2)[C@H](C)[C@@H](O[C@@H]2O[C@H](C)C[C@H](N(C)C)[C@H]2O)[C@](C)(O)C[C@@H](C)CN(C)[C@H](C)[C@@H](O)[C@]1(C)O`, the Potency entry in [1], in [2], in [4] and in [5] was “inactive” in each case. The molecule was called inactive in experiment [3].
On to `Cc1ccc2c(c1[N+](=O)[O-])C(=O)c1ccccc1C2=O`, for which the Potency entry in experiment [1], in [2], in experiment [4], in experiment [8] and in experiment [7] was “inactive” in each case. Also, the result in [3] was inactive. Moreover, in [6], the Potency was 0.958 µM (active).
As for `Nc1nc(-c2ccc([N+](=O)[O-])cc2)cs1`, the Potency entry in experiment [1], in experiment [2], in experiment [4], in experiment [5], in experiment [6] and in experiment [7] was “inactive” throughout. Also, in experiment [3], the call was inactive.
Turning to `CC(C)COC(=O)COc1cc(Cl)c(Cl)cc1Cl`, the Potency entry in [1], in [2], in experiment [8], in [5], in experiment [6] and in experiment [7] was “inactive” throughout. In [3], the call was inactive. Also, the activity change, positive = activation in [9] is -0.133%.
Take `CCCCCCCC/C=C/C(=O)O`: the Potency entry in experiment [1], in [2], in experiment [4], in [5] and in experiment [6] was “inactive” each time. Moreover, the outcome in experiment [3] was inactive.
